Assay outcomes from PubChem.
Most compounds without a hit are left out; they make up all but 13% or so of the library.
HCV inhibitor = inhibitors of hepatitis C virus infection; Huh7.5.1 HCVcc-Cre infection, luciferase reporter, 44 h; Potency, µM (highest dose often 41.8 µM), without a hit: top-dose activity change, negative = inhibition, most hits filed as inhibitors; 3.4% of 340,000 active; further: potency means the concentration at half of the fitted maximal effect
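Luciferase read-out (15 sec integration) after a 15 min room-temperature substrate step quantifies HCVcc-Cre infection. Cells, 1,000 per well, had compound added 4 h post-plating, then virus at ~0.5 moi, and were cultured 44 h.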
HCMV inh = inhibitors of human cytomegalovirus; AID 1259415; activity change, negative = inhibition, % at 57.5 µM; HFF cells, HCMV-luciferase reporter, 72 h; active compounds read low; 4.5% of 410,000 active; in the data active means activity change below about -60%; inconclusive means no clear call, values can overlap the other calls; inactive means above about -39%
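Inhibition of viral replication was scored as loss of reporter luminescence in HFFs infected with HCMV-luciferase (MOI 1 PFU/cell) for 72 h; compounds tested at 2 doses, normalized to buffer and Salinomycin controls.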
Pf growth 96h = inhibits malaria parasite growth, 96 h; Potency, µM (highest dose often 28.7 µM), inactives show top-dose activity change, negative = inhibition, hits mostly inhibitors; 6.9% of 320,000 active; P. falciparum luciferase reporter growth, 96 h; further: potency means the concentration at half of the fitted maximal effect
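Parasite growth measured via integrated firefly luciferase reporter in P. falciparum. Infected erythrocytes at 2% hematocrit, 0.05% parasitemia final were treated 96 hours at 37 C under 5% CO2, and luminescence was read.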
Pf growth 48h = P. falciparum growth inhibition at 48 hours (one generation); 5.9% of 310,000 active; P. falciparum luciferase growth in erythrocytes, 48 h; Potency, µM (titrated, usually from 28.7 µM), inactives show at the top dose activity change, negative = inhibition, actives largely listed as inhibitors; further: potency means the concentration at half of the fitted maximal effect
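Growth was read as firefly luciferase luminescence after a 48 h, 37 C, 5% CO2 exposure of compounds to reporter-bearing P. falciparum cultures (0.1% parasitemia, 2% hematocrit final) in Albumax-supplemented RPMI 1640.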
Active calls of the source: *; i = inactive; ? = inconclusive; nt = not tested or not shown; [ ] = remark or other dose. Unless noted, the call rests on the fitted dose curve; in most records, active means well fitted inhibition curve with a large enough effect; inconclusive means small, poorly fitted or top-dose-only effect, or another doubt; inactive means no such curve, though single readings can be large or run the other way. On the % scale 0 is the no-effect control and ±100 the full control effect.

SMILES	HCV inhibitor	HCMV inh	Pf growth 96h	Pf growth 48h
Cc1sc2nc(CN3CCOCC3)nc(NS(=O)(=O)c3ccccc3)c2c1C	2%	-13	nt	24%
COc1ccc(C=NNC(=O)CCCC(=O)NN=Cc2ccc(OC)c(OC)c2)cc1OC	34%	-29	nt	nt
CC(C)c1cc(Br)ccc1OCCN1C(=O)NC(C)(C)C1=O	-1%	-61*	142%	?
CCOC(=O)c1sc2ncn(CC(=O)Nc3ccc(C)cc3C)c(=O)c2c1C	nt	-1	nt	nt
O=C(c1ccc2[nH]c3c(c2c1)CCCC3)N1CCN(c2ccc(F)cc2)CC1	-10%	12	-20%	-13%
Cc1cc(Cl)c(S(=O)(=O)Nc2ccon2)cc1OCC(=O)NC1CCCCC1	1%	14	-14%	?
O=C(CN1C(=O)S/C(=C\c2ccc(Cl)cc2)C1=O)NCCCn1ccnc1	-4%	-8	?	-26%
CCCCNC(=O)C1c2cc(OC)c(OC)cc2C(=O)N(C)C1c1ccc(OC)cc1 (centres undefined)	-8%	-100*	-14%	?
Cc1ccc(CNc2ccc(N3CCOCC3)c(Cl)c2)cc1	-2%	30	10µM*	27%
COc1ccc2sc(-c3ccccc3OC)c(-c3ccc(OC)c(F)c3)c2c1	?	0	?	?
CCn1c(=NC(=O)CCS(=O)(=O)c2ccccc2)sc2cccc(OC)c21	nt	-74*	?	-20%
O=C(Nc1c2c(nn1-c1ccc(Cl)cc1)CS(=O)(=O)C2)c1ccc2c(c1)OCO2	?	-2	-1%	-17%
O=C(Nc1ccc(Cl)c(S(=O)(=O)N2CCOCC2)c1)c1cc(-c2ccccn2)nc2ccccc12	?	-23	?	12µM*
CCN(CC)CCCN=C1N[C@@H](c2cccc(C(F)(F)F)c2)C(C(=O)OC)=C(C)N1CC	10µM*	?	nt	nt
CC(C)CCNC(=O)[C@H](CC(C)C)NC(=O)[C@H]1O[C@@H]1C(=O)O	1%[8.37 µM]	nt	2.1µM*	3.7µM*
Cc1cccc(Cn2c(=O)n(-c3ccc(Cl)c(Cl)c3)c(=O)c3c(C)c(C)sc32)c1	nt	7	nt	nt
COc1ccc(-n2cnc3cc(NC(=O)c4ccco4)ccc32)cc1	-26%	nt	2.3µM*	nt
COc1cc(OC)cc(C(=O)Nc2cc(-c3nc4cc(Cl)ccc4o3)ccc2Cl)c1	nt	72	nt	nt
Cc1cc2c(cc3c(SCc4ccccc4Cl)nnc(C)n32)o1	nt	58	nt	nt
CSCc1cc(N(C)c2ccccc2)nc(-c2ccccn2)n1	2.8µM*	-85*	?	-6%[0.00184 µM]
CN(C(=O)CSc1nc2ccc(NC(=O)c3cccs3)cc2s1)c1ccccc1	nt	-76*	nt	nt
CN(C(=O)CSc1nc2ccccc2n1Cc1cccc(C(F)(F)F)c1)c1ccccc1	nt	-12	nt	nt
O=C(c1ccccc1[N+](=O)[O-])N1CCC[C@@H]1c1noc2ccccc12	nt	-62*	nt	nt
O=C(COC(=O)c1ccc(O)cc1)Nc1cccc(S(=O)(=O)NC2=NCCC2)c1	14%	1	6.6µM*	?
CCCSc1ncc(Cl)c(C(=O)Nc2nc3ccc(OCC)cc3s2)n1	nt	-10	nt	nt
SMILES	HCV inhibitor	HCMV inh	Pf growth 96h	Pf growth 48h
CCn1c(-c2ccc(S(=O)(=O)N3CCOCC3)cc2)csc1=Nc1ccc(C)c(Cl)c1	nt	3	11%	4%
COCCNC(=S)N/N=C(\C)c1ccc(O)cc1	13%	-31	37%	29%
COc1ccc(-n2c(Cc3cccn3C)nnc2SCC(=O)Nc2ccccc2OC)cc1	0%	-3	?	13µM*
CCCC(=O)N(c1ccc2oc3c(c2c1)CCCC3)S(=O)(=O)c1ccc(CC)cc1	nt	-6	nt	nt
COc1ccc(C(=O)Nc2ccc(C(=O)OCc3cc(=O)n4nc(C5CC5)sc4n3)cc2)cc1	nt	11	nt	nt
Clc1ccc(-n2c(Cc3ccccc3)nnc2SCc2nc(-c3cccs3)no2)cc1	nt	20	nt	nt
COc1ccc(CN2C(=O)C(NC(=O)c3ccccc3C)(C(F)(F)F)N=C2c2ccccc2)cc1 (centres undefined)	nt	-103*	nt	nt
O=C(Nc1ccccc1)Nc1nnc(-c2ccccc2)o1	-2%	7	?	36%
O=C(CN1C(=O)c2ccccc2S1(=O)=O)Nc1ccccc1C(=O)NCc1ccco1	7%	42	nt	5%
CN(C)CCCOC(=O)c1cc2ccccc2o1	1%	6	?	2.6µM*
N#Cc1ccc(OCC(=O)N2CCN(S(=O)(=O)c3ccc(Cl)s3)CC2)cc1	?	-61*	?	?
O=C(Nc1cccc(-c2cn3cccnc3n2)c1)c1ccc2c(c1)OCO2	?	37	1.3µM*	-16%
CCOc1ccccc1Nc1cc(C)nc2ccccc12	nt	-62*	nt	nt
CC(=O)Nc1ccc(OCc2cccc3ccccc23)cc1	-13%	-79*	?	0%
O=C(CCN1C(=O)S/C(=C\c2ccccc2)C1=O)N1CCCCC1	-5%	-2	27%	-5%
COc1ccc(OC)c2sc(N3CCN(C(=O)c4ccc5c(c4)CCCC5)CC3)nc12	nt	-3	nt	nt
COc1ccc(C)cc1NC(=O)CNc1ccccc1CN(C)C1CCCCC1	-3%	-18	4.7µM*	15µM*
Cc1ccc(C(NC(=O)Nc2ccccn2)C(Cl)(Cl)Cl)cc1F (centres undefined)	8%	?	13µM*	?
COc1ccc(CNC(=O)C(c2ccco2)N(Cc2ccccc2)C(=O)Cc2cccs2)cc1 (centres undefined)	9%	-34	?	?
Cc1cccc(N(CC(=O)Nc2cccc(Cl)c2C)S(C)(=O)=O)c1C	nt	-5	nt	nt
O=C(CSc1nc2ccccc2s1)N1CCCCC1	-4%	112	nt	129%
CCCCC1(CCCC)C(=O)NC(=Nc2cccc(C)c2)NC1=O	?	-61*	?	?
COc1ccc2[nH]c(C(=O)N/N=C/c3ccc(OC)c(O)c3)cc2c1	-14%	-74*	?	?
Cc1ccccc1NC(=O)Cn1cc(S(=O)(=O)c2ccccc2)c(=O)c2ccccc21	nt	-13	nt	nt
Fc1cccc(-c2cc3nc4c(c(N5CCC6(CC5)OCCO6)n3n2)CCCC4)c1	13µM*	14	14%	9.3µM*
COc1cc(C(=O)N2CCC(NC(=O)C(Cc3ccccc3)NC(C)=O)CC2)cc(OC)c1OC (centres undefined)	12%	0	12µM*	?
Cc1ccccc1/C=C/c1nc2ccccc2c(=O)n1Cc1ccccc1	15%	-32	10µM*	?
O=c1c(Cl)c(N2CCN(S(=O)(=O)c3ccc(F)cc3)CC2)cnn1-c1cccc(Cl)c1	?	-12	6.6µM*	8.3µM*
Cc1cc(C(=O)OCC(=O)N2CC(C)OC(C)C2)c2ccccc2n1 (centres undefined)	-3%	-3	24%	5%
O=C(NC1CC1)C1CC(=O)N(c2cccc(Cl)c2)C1 (centres undefined)	6%	1	?	10µM*
